BoNT-F LC inh: inhibitors of Botulinum neurotoxin F light chain protease. Multiplex microsphere protease cleavage assay, flow cytometry. inhibition, % at 10 µM. actives 0.22% (n = 360,000); in the data active = inhibition above about 35%, passing the limit was not always enough; inconclusive = no clear call, values can overlap the other calls; note: plate controls were buffer without enzyme for full effect and enzyme alone for no effect
CCHF vOTU inh: blocks the CCHF virus ovarian tumor domain protease | actives 0.55% (n = 370,000) | inhibition, % at 11.5 µM | CCHFV vOTU protease, Pep-AMC fluorescence | AID 651958; in the data active = inhibition above about 30%; note: 0% = vehicle wells with enzyme and 100% = no enzyme wells
Autofluor counter: flagged as autofluorescent in microsphere protease counterscreen; compound autofluorescence counterscreen, microsphere flow cytometry; stronger effect = higher value; fluorescence intensity (concentration not given with the values); actives 3.1% (n = 360,000); AID 624483; in the data active = fluorescence intensity above about 16000; inconclusive = no clear call, values can overlap the other calls
Anthrax LF inh2: anthrax lethal factor protease inhibition; multiplex microsphere protease cleavage assay, LF; inhibition, % at 10 µM; actives 0.12% (n = 360,000); AID 588501; note: plate controls were buffer without enzyme for full effect and enzyme alone for no effect
Target sequence (P15917 whole entry, looked up): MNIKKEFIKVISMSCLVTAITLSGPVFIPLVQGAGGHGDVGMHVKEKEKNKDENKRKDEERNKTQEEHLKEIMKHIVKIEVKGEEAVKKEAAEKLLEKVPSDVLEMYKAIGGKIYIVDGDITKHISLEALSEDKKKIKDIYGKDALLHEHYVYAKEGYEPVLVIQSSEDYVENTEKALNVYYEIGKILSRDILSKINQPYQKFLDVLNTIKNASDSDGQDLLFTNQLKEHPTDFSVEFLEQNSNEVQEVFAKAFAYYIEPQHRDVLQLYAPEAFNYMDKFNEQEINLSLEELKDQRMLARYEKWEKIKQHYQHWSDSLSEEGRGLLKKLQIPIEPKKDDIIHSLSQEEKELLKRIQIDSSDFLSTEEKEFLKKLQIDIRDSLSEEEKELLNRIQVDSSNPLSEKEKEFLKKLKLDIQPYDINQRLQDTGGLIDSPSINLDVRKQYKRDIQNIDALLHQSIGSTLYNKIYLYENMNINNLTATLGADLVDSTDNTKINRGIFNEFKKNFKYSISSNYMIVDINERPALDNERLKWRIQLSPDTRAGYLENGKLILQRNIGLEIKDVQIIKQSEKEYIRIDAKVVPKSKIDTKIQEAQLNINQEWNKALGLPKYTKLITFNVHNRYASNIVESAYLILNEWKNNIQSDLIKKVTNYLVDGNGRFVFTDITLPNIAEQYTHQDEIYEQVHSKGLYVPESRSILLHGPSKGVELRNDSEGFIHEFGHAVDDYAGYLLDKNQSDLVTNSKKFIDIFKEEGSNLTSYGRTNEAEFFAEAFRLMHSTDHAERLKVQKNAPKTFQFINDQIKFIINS
3CLpro inhibitor: SARS-CoV 3CLpro protease inhibition | AID 1706 | P0C6X7 | inhibition, % at 6 µM | actives 0.14% (n = 290,000) | recombinant SARS-CoV 3CLpro, quenched FRET peptide cleavage; in the data active = inhibition above about 12%
BoNT-A LC inh2: BoNT A light chain protease inhibition | multiplex microsphere protease substrate cleavage, flow cytometry | inhibition, % at 10 µM | actives 0.17% (n = 360,000) | AID 588499; note: plate controls were buffer without enzyme for full effect and enzyme alone for no effect
* = called active by the depositor; ? = inconclusive; nt = no result given. The list is not random: actives were taken first. Their share in the collection is about 3.9%. Cut-off read from the data, not from the text of the source, unless noted: active = inhibition above about 30%; inconclusive = no clear call, values can overlap the other calls; inactive = below that.

SMILES	BoNT-F LC inh	CCHF vOTU inh	Autofluor counter	Anthrax LF inh2	3CLpro inhibitor	BoNT-A LC inh2
O=C(Cc1ccccc1)N1CCCC1c1ccccc1 (stereo unspecified)	-6	-2	21410*	-2	-2	-2
Clc1ccc(CSc2ncn(-c3ccccc3)n2)cc1	-8	-3	21528*	-1	2	-6
Cc1cccc(NC(=O)CSc2nnc([C@@H](N)Cc3ccccc3)o2)c1C	1	-6	9722	-7	0	1
Cn1cccc1Cc1nnc(SCC(=O)NCc2ccco2)n1-c1ccc(F)cc1	4	-10	22151*	-6	-1	?
CN(Cc1ccccc1)S(=O)(=O)c1cccc(C(=O)OCc2cccc(C(F)(F)F)c2)c1	nt	13	nt	nt	nt	nt
Cc1ccccc1Cn1cnc2c([N+](=O)[O-])c(C)c(C)cc21	2	-1	21365*	0	0	1
CCN(CC)C(=O)CSc1nnc(-c2ccc(S(=O)(=O)N3CCCC3)cc2)o1	-1	-2	22144*	-1	-1	?
Cc1cc(C=C2C(=O)N(C)C(=S)N(C)C2=O)c(C)n1C1CCCC1	27	3	4034	38*	-5	54*
COc1ccc(-c2nnc(SCCC(=O)O)n2-c2ccccc2)cc1OC	-8	-6	25005*	-2	-2	-5
COC(=O)c1cc(OC)c(OC)cc1NC(=O)c1cccc(OC)c1OC	-4	0	4510	6	6	1
COC(=O)[C@]12C[C@H](CC(=O)N3CCN(C(=O)C4CC4)CC3)C(=O)N(Cc3cccc4ccccc34)C1=C[C@H](C1CCCC1)O[C@@H]2C	nt	6	nt	nt	nt	nt
COc1cc(C(=O)NC2CCN(Cc3nnnn3Cc3cccs3)CC2)cc(OC)c1OC	1	3	22671*	-8	-1	1
COc1cc(OC)c(NC(=O)NNC(=O)C(=O)NC2CC2)cc1Cl	nt	-6	nt	nt	nt	nt
O=C(NCc1cccc2ccccc12)C1CCCN(c2nc3ccccc3o2)C1 (stereo unspecified)	nt	1	nt	nt	nt	nt
Cc1nn2c(c1-c1ccc(Cl)cc1)N=C(c1ccco1)CC2c1ccccc1 (stereo unspecified)	3	3	22364*	-1	7	6
COC(=O)c1ccc(-c2ccc3c(c2)[C@]2(CCC[C@@H](O)[C@@H]2NC(=O)CCc2ccccc2)C(=O)N3Cc2ccccc2)cc1	nt	-14	nt	nt	nt	nt
O=C(COC(=O)c1ccc(O)cc1)Nc1ccc(S(=O)(=O)N2CCCC2)cc1	0	-2	2662	1	nt	1
COc1ccc(-n2c(SCC(=O)N/N=C(/C)c3cccc(O)c3)nc3ccccc3c2=O)cc1	nt	9	nt	nt	nt	nt
Cc1ccc(C(=O)NNC(=O)c2ccc(SCC3CCCO3)c([N+](=O)[O-])c2)cc1 (stereo unspecified)	2	-5	10655	0	2	0
CCN1C(=O)/C(=C/C=C2\C=CN(CC)c3ccccc32)SC1=S	-9	11	6742	16	1	41*
C[C@H]1CN([C@@H](C)CO)C(=O)CCCn2cc(nn2)CO[C@@H]1CN(C)C(=O)c1ccc2ccn(C)c2c1	nt	4	nt	nt	nt	nt
Cc1[nH][nH]c(=O)c1C(c1ccc(-c2ccc(Cl)c(Cl)c2)o1)c1c(C)[nH][nH]c1=O	3	43*	5175	-1	2	0
Clc1ccc(OCc2nc(-c3ccncc3)no2)c(Cl)c1	-16	6	3641	-3	5	1
O=C(Nc1ccc(CN2CCOCC2)cc1)c1cccc(F)c1	1	-4	18588*	0	-2	3
Cc1ccc2nc(N/C(=N/S(=O)(=O)c3ccc(F)cc3)c3ccccc3)sc2c1	-2	5	4653	-1	1	0
SMILES	BoNT-F LC inh	CCHF vOTU inh	Autofluor counter	Anthrax LF inh2	3CLpro inhibitor	BoNT-A LC inh2
Cn1c(=O)c(-c2ccccc2)nc2ccccc21	-3	-49	20471*	2	-1	-1
O=C(CSc1nc2cc3ccccc3cc2[nH]1)Nc1ccc(F)cc1	1	12	23788*	-1	1	?
CCC(Oc1ccccc1F)C(=O)Nc1ccc2c(c1)n(C)c(=O)n2C (stereo unspecified)	38*	-11	4019	-7	4	2
Cc1cnc(C(=O)Nc2ccc(F)cc2)cn1	6	2	21955*	2	6	3
COc1ccccc1N1CCN(c2cc(=O)n(-c3ccc(Br)cc3)c(=O)[nH]2)CC1	10	3	21225*	-2	5	6
O=C(CSc1nc(C2CC2)nc2ccccc12)N1c2ccccc2Sc2ccccc21	1	11	22153*	-1	1	2
NC(=O)c1c(N)[nH]c(C(=O)c2ccccc2)c1-c1ccc2c(c1)OCO2	nt	1	nt	nt	nt	nt
CC(C)Sc1nnc([C@@H](N)Cc2c[nH]c3ccccc23)o1	2	-2	18809*	-5	1	?
O=C(Nc1ccc(Cl)cc1)N1CCC(c2nc(-c3ccc(F)cc3)no2)CC1	-4	2	24171*	-2	3	-2
Cc1ccc(C(=O)Nc2ccc(S(=O)(=O)N3CCCC3)cc2)o1	-3	-6	5745	0	8	1
COc1ccc(CCNC(=O)c2cc3ccccn3n2)cc1	nt	-4	nt	nt	nt	nt
CCN1CCN(C(=O)c2ccc(CS(=O)(=O)Cc3ccccc3F)o2)CC1	-4	-1	25125*	-1	2	-3
CSc1ccc(/C=N/NC(=O)c2ccc(-n3cnnn3)cc2)cc1	-11	2	3245	-4	nt	-1
S=c1[nH]c2ncccc2o1	2	-2	22317*	1	-6	0
O=c1c2ccccc2sn1-c1cccc(Cl)c1	1	4	3643	-1	nt	3
CN(Cc1ccccc1)C(=O)OCc1cn(Cc2ccc(F)c(F)c2)nn1	nt	6	nt	nt	nt	nt
Cn1cc(CC(=O)Nc2ccc(Nc3cccnc3)cc2)c2ccccc21	nt	27	nt	nt	nt	nt
c1ccc(-c2nnc3n2N=C(c2ccc4ccccc4c2)CS3)cc1	nt	2	nt	nt	nt	nt
CCC(NC(=O)c1ccc2c(c1)c(C)c(C)n2Cc1ccc(Cl)cc1)c1ccccc1 (stereo unspecified)	nt	10	nt	nt	nt	nt
C#CCCN([C@@H](CC(C)C)C(=O)OC)S(=O)(=O)c1ccccc1Br	nt	9	nt	nt	nt	nt
CCOC(=O)[C@@]12CCCC3=C1N(CCC3)C(=O)[C@H]2CC(=O)N1CCCCC1	nt	-8	nt	nt	nt	nt
COC(=O)C1=C(C)NC(=O)CC1c1ccc(C(=O)OC)cc1 (stereo unspecified)	1	0	2913	2	3	0
Cc1nnc2n(-c3ccccc3)c(=O)c3c4c(sc3n12)CC(C)CC4 (stereo unspecified)	2	-4	18626*	3	-4	3
CN1CCN(S(=O)(=O)c2ccc(NC(=O)Cc3cccs3)cc2)CC1	10	nt	19616*	1	-4	8
CC(C)CCN(C)C1CCN(C(=O)Nc2ccc(Cl)cc2)CC1	nt	-7	nt	nt	nt	nt
COc1ccc(C(=O)NCC(=O)Nc2ccc(F)cc2)cc1OC	-2	-13	16515*	0	-1	?

Screening data (PubChem BioAssay)
